Measurements taken from PubChem BioAssay AID1159580 (chemical genetic matrix, 2015).
The whole screen tested about 5,500 compounds, of which about 2,000 (36%) were called active. Inconclusive results (about 18%) are left out. Some of the results follow. A number with no mark means an inactive call. Rule as the data show it: active = normalized growth mostly below about 0.91 (no sharp cut-off); inconclusive = no clear call, values can overlap the other calls; inactive = mostly above about 0.92.

Assay: chemical genetic growth profiling, strain panel (AID 1159580);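 also: tested at 20 µM; growth read once vehicle control cultures reached saturation at 30 °C; 1 = growth at the plate median or of vehicle wells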
Settings: growth OD

ClC(Cl)=C(c1ccc(Cl)cc1)c1ccc(Cl)cc1
normalized growth (S. cerevisiae deletion strains, locus YJR075W, strain HOC1, stronger effect = lower value): 0.947
normalized growth (S. cerevisiae deletion strains, locus YKL009W, strain mrt4, stronger effect = lower value): 0.995
normalized growth (S. cerevisiae deletion strains, locus YKL068W, stronger effect = lower value): 0.94 (active)
normalized growth (S. cerevisiae deletion strains, locus YKL085W, strain MDH1 (second series), stronger effect = lower value): 0.931
normalized growth (S. cerevisiae deletion strains, locus YKL085W, strain MDH1, stronger effect = lower value): 0.931
normalized growth (S. cerevisiae deletion strains, locus YKL160W, strain elf1, stronger effect = lower value): 0.998
normalized growth (S. cerevisiae deletion strains, locus YKL190W, strain CNB1, stronger effect = lower value): 0.966
normalized growth (S. cerevisiae deletion strains, locus YKR001C, strain vps1, stronger effect = lower value): 0.949
normalized growth (S. cerevisiae deletion strains, locus YKR026C, strain gcn3, stronger effect = lower value): 1
normalized growth (S. cerevisiae deletion strains, locus YKR091W, strain srl3, stronger effect = lower value): 0.985
normalized growth (S. cerevisiae deletion strains, locus YLL001W, strain dnm1, stronger effect = lower value): 0.996
normalized growth (S. cerevisiae deletion strains, locus YLL026W, stronger effect = lower value): 0.993
normalized growth (S. cerevisiae deletion strains, locus YLL041C, strain sdh2, stronger effect = lower value): 0.991
normalized growth (S. cerevisiae deletion strains, locus YLR027C, strain aat2, stronger effect = lower value): 1.01
normalized growth (S. cerevisiae deletion strains, locus YLR039C, strain RIC1, stronger effect = lower value): 0.637 (active)
normalized growth (S. cerevisiae deletion strains, locus YLR058C, strain SHM2, stronger effect = lower value): 0.962
normalized growth (S. cerevisiae deletion strains, locus YLR102C, strain apc9, stronger effect = lower value): 0.954
normalized growth (S. cerevisiae deletion strains, locus YLR113W, strain HOG1, stronger effect = lower value): 0.979
normalized growth (S. cerevisiae deletion strains, locus YLR221C, strain rsa3, stronger effect = lower value): 0.994
normalized growth (S. cerevisiae deletion strains, locus YLR258W, strain gsy2, stronger effect = lower value): 0.985
normalized growth (S. cerevisiae deletion strains, locus YLR262C, strain YPT6 (second series), stronger effect = lower value): 1.04
normalized growth (S. cerevisiae deletion strains, locus YLR262C, strain YPT6, stronger effect = lower value): 0.652
normalized growth (S. cerevisiae deletion strains, locus YLR268W, strain sec22, stronger effect = lower value): 0.969
normalized growth (S. cerevisiae deletion strains, locus YLR320W, strain mms22, stronger effect = lower value): 0.967
normalized growth (S. cerevisiae deletion strains, locus YLR330W, strain CHS5, stronger effect = lower value): 0.962
normalized growth (S. cerevisiae deletion strains, locus YLR342W, strain FKS1 (second series), stronger effect = lower value): 0.879
normalized growth (S. cerevisiae deletion strains, locus YLR342W, strain FKS1, stronger effect = lower value): 0.983
normalized growth (S. cerevisiae deletion strains, locus YLR357W, strain rsc2, stronger effect = lower value): 1
normalized growth (S. cerevisiae deletion strains, locus YLR370C, strain arc18, stronger effect = lower value): 0.996
normalized growth (S. cerevisiae deletion strains, locus YLR371W, strain rom2, stronger effect = lower value): 0.953
normalized growth (S. cerevisiae deletion strains, locus YLR384C, strain iki3, stronger effect = lower value): 0.987
normalized growth (S. cerevisiae deletion strains, locus YLR418C, strain cdc73, stronger effect = lower value): 0.905
normalized growth (S. cerevisiae deletion strains, locus YML016C, strain PPZ1, stronger effect = lower value): 0.946
normalized growth (S. cerevisiae deletion strains, locus YML032C, strain rad52, stronger effect = lower value): 0.949
normalized growth (S. cerevisiae deletion strains, locus YML120C, strain ndi1, stronger effect = lower value): 0.988
normalized growth (S. cerevisiae deletion strains, locus YML124C, strain tub3, stronger effect = lower value): 0.942
normalized growth (S. cerevisiae deletion strains, locus YMR058W, strain fet3, stronger effect = lower value): 0.996
normalized growth (S. cerevisiae deletion strains, locus YMR078C, strain ctf18, stronger effect = lower value): 0.925
normalized growth (S. cerevisiae deletion strains, locus YMR125W, strain sto1, stronger effect = lower value): 0.988
normalized growth (S. cerevisiae deletion strains, locus YMR129W, stronger effect = lower value): 0.997
normalized growth (S. cerevisiae deletion strains, locus YMR205C, strain PFK2, stronger effect = lower value): 0.959
normalized growth (S. cerevisiae deletion strains, locus YMR223W, strain ubp8, stronger effect = lower value): 0.964
normalized growth (S. cerevisiae deletion strains, locus YMR231W, strain pep5, stronger effect = lower value): 0.999
normalized growth (S. cerevisiae deletion strains, locus YMR263W, strain SAP30, stronger effect = lower value): 0.96
normalized growth (S. cerevisiae deletion strains, locus YMR307W, strain GAS1, stronger effect = lower value): 0.978
normalized growth (S. cerevisiae deletion strains, locus YNL067W, strain RPL9B, stronger effect = lower value): 0.974
normalized growth (S. cerevisiae deletion strains, locus YNL071W, strain lat1, stronger effect = lower value): 1
normalized growth (S. cerevisiae deletion strains, locus YNL128W, strain TEP1, stronger effect = lower value): 0.973
normalized growth (S. cerevisiae deletion strains, locus YNL153C, strain GIM3, stronger effect = lower value): 0.98
normalized growth (S. cerevisiae deletion strains, locus YNL183C, strain NPR1, stronger effect = lower value): 0.986
normalized growth (S. cerevisiae deletion strains, locus YNL209W, strain ssb2, stronger effect = lower value): 0.994
normalized growth (S. cerevisiae deletion strains, locus YNL233W, strain BNI4, stronger effect = lower value): 0.981
normalized growth (S. cerevisiae deletion strains, locus YNL248C, strain rpa49, stronger effect = lower value): 0.993
normalized growth (S. cerevisiae deletion strains, locus YNL250W, strain rad50, stronger effect = lower value): 0.917
normalized growth (S. cerevisiae deletion strains, locus YNL271C, strain bni1, stronger effect = lower value): 0.957
normalized growth (S. cerevisiae deletion strains, locus YNL298W, strain CLA4, stronger effect = lower value): 0.953
normalized growth (S. cerevisiae deletion strains, locus YNL307C, strain MCK1, stronger effect = lower value): 0.841 (active)
normalized growth (S. cerevisiae deletion strains, locus YNL322C, strain KRE1 (second series), stronger effect = lower value): 0.989
normalized growth (S. cerevisiae deletion strains, locus YNL322C, strain KRE1, stronger effect = lower value): 0.963
normalized growth (S. cerevisiae deletion strains, locus YNR049C, strain mso1, stronger effect = lower value): 0.994
normalized growth (S. cerevisiae deletion strains, locus YNR052C, strain pop2, stronger effect = lower value): 0.954
normalized growth (S. cerevisiae deletion strains, locus YOL006C, strain TOP1, stronger effect = lower value): 1.01
normalized growth (S. cerevisiae deletion strains, locus YOL012C, strain htz1): 0.487
normalized growth (S. cerevisiae deletion strains, locus YOL147C, strain pex11, stronger effect = lower value): 0.946
normalized growth (S. cerevisiae deletion strains, locus YOR001W, strain rrp6, stronger effect = lower value): 0.989
normalized growth (S. cerevisiae deletion strains, locus YOR061W, strain CKA2, stronger effect = lower value): 0.957
normalized growth (S. cerevisiae deletion strains, locus YOR069W, strain VPS5, stronger effect = lower value): 0.955
normalized growth (S. cerevisiae deletion strains, locus YOR070C, strain gyp1, stronger effect = lower value): 1
normalized growth (S. cerevisiae deletion strains, locus YOR080W, strain dia2, stronger effect = lower value): 0.988
normalized growth (S. cerevisiae deletion strains, locus YOR083W, strain WHI5, stronger effect = lower value): 0.994
normalized growth (S. cerevisiae deletion strains, locus YOR106W, strain vam3, stronger effect = lower value): 1
normalized growth (S. cerevisiae deletion strains, locus YOR136W, strain idh2, stronger effect = lower value): 0.96
normalized growth (S. cerevisiae deletion strains, locus YOR144C, strain elg1, stronger effect = lower value): 0.952
normalized growth (S. cerevisiae deletion strains, locus YOR184W, strain ser1, stronger effect = lower value): 0.954
normalized growth (S. cerevisiae deletion strains, locus YOR231W, strain MKK1, stronger effect = lower value): 1.04
normalized growth (S. cerevisiae deletion strains, locus YOR265W, strain rbl2, stronger effect = lower value): 0.992
normalized growth (S. cerevisiae deletion strains, locus YOR270C, strain vph1, stronger effect = lower value): 0.978
normalized growth (S. cerevisiae deletion strains, locus YOR290C, strain snf2, stronger effect = lower value): 0.99
normalized growth (S. cerevisiae deletion strains, locus YOR316C, strain cot1, stronger effect = lower value): 0.945
normalized growth (S. cerevisiae deletion strains, locus YPL051W, strain arl3, stronger effect = lower value): 0.989
normalized growth (S. cerevisiae deletion strains, locus YPL055C, strain LGE1, stronger effect = lower value): 0.983
normalized growth (S. cerevisiae deletion strains, locus YPL078C, strain atp4, stronger effect = lower value): 0.991
normalized growth (S. cerevisiae deletion strains, locus YPL106C, strain sse1, stronger effect = lower value): 0.991
normalized growth (S. cerevisiae deletion strains, locus YPL240C, strain hsp82, stronger effect = lower value): 0.989
normalized growth (S. cerevisiae deletion strains, locus YPL241C, strain CIN2, stronger effect = lower value): 0.973
normalized growth (S. cerevisiae deletion strains, locus YPL256C, strain CLN2, stronger effect = lower value): 1.05
normalized growth (S. cerevisiae deletion strains, locus YPR119W, strain clb2, stronger effect = lower value): 0.932
normalized growth (S. cerevisiae deletion strains, locus YPR141C, strain kar3, stronger effect = lower value): 0.93
normalized growth (S. cerevisiae deletion strains, locus YPR163C, strain tif3, stronger effect = lower value): 0.952
normalized growth (S. cerevisiae deletion strains, locus YPR167C, strain met16, stronger effect = lower value): 0.942
normalized growth (S. cerevisiae deletion strains, strain wtn01, stronger effect = lower value): 0.936
normalized growth (S. cerevisiae strains, strain wild type, stronger effect = lower value): 0.958
